FMDV inh: blocks foot and mouth disease virus; Potency, µM (titrated, usually from 57.9 µM), for the others: at the top dose activity change, negative = inhibition, actives largely listed as inhibitors; hit rate 1.2% among 410,000; AID 1159524; FMDV antiviral cell-based qHTS; calls by dose curve; tested in HEK293T cells; further: read-out not given here; potency means the concentration at half of the fitted maximal effect; nearly all actives have a fitted effect of over 45% in size
HCV inh: inhibitors of hepatitis C virus infection | Huh7.5.1 HCVcc-Cre infection, luciferase reporter, 44 h | Potency, µM (highest dose often 41.8 µM), for inactives: at the highest dose activity change, negative = inhibition, most hits filed as inhibitors | hit rate 3.4% among 340,000; active means well fitted inhibition curve with a large enough effect; inconclusive means small, poorly fitted or top-dose-only effect, or another doubt; inactive means no such curve, though single readings can be large or run the other way; further: potency means the concentration at half of the fitted maximal effect
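Cells (1,000/well) were plated 4 h before compound, then infected with HCVcc-Cre virus (~0.5 moi). After 44 h further culture, infection was read as luciferase luminescence following a 15 min substrate incubation at room temperature.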
Vaccinia mCherry: inhibitors of vaccinia virus infection (mCherry reporter signal); hit rate 0.63% among 310,000; Vaccinia virus mCherry reporter infection, fluorescence; Potency, µM (highest dose often 36.5 µM), without a hit: at the highest dose activity change, negative = inhibition, most hits filed as inhibitors; calls by dose curve; tested in A549 cells; further: potency means the concentration at half of the fitted maximal effect; nearly all actives have a fitted effect of over 35% in size
HCMV inh: blocks human cytomegalovirus replication; activity change, negative = inhibition, % at 57.5 µM; AID 1259415; hit rate 4.5% among 410,000; HFF cells, HCMV-luciferase reporter, 72 h; active compounds read low; in the data active means activity change below about -60%; inconclusive means no clear call, values can overlap the other calls; inactive means above about -39%
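Inhibition of viral replication was scored as loss of reporter luminescence in HFFs infected with HCMV-luciferase (MOI 1 PFU/cell) for 72 h; compounds tested at 2 doses, normalized to buffer and Salinomycin controls.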
Vaccinia Venus: inhibitors of vaccinia virus (Venus reporter); Vaccinia virus Venus reporter expression, fluorescence; Potency, µM (titrated, usually from 36.5 µM), without a hit: at the highest dose activity change, negative = inhibition, hits mostly inhibitors; hit rate 0.46% among 330,000; calls by dose curve; tested in A549 cells; further: potency means the concentration at half of the fitted maximal effect; nearly all actives have a fitted effect of over 30% in size
* marks the source's active call; other numbers are inactive results; i = inactive; ? = inconclusive; nt = not tested or not shown; ! = not active in a repeat; [ ] = remark or other dose. In the library only some 7.3% were active in any assay of this set; here they are far more common. On the % scale 0 is the no-effect control and ±100 the full control effect.

SMILES	FMDV inh	HCV inh	Vaccinia mCherry	HCMV inh	Vaccinia Venus
CCCNC(=O)C1CCC(Cn2c(=O)c3sccc3n(CC(=O)NCc3cccc(OC)c3OC)c2=O)CC1 (stereo unspecified)	-5%	nt	-4%	9	-10%
CCc1nc(N)nc(N)c1-c1ccc(Cl)cc1	-9%	?	8.9µM*!	-99*	?
CC(C)(C)c1ccc(C(=O)N2CC(=O)Nc3ccc(F)cc3C2c2ccc(F)cc2)cc1 (stereo unspecified)	-18%	nt	-15%	-14	-20%
CS(=O)(=O)Nc1cccc(-c2cncnc2NCc2ccccc2)c1	-19%	nt	nt	nt	nt
Oc1ccccc1/C=N/Nc1nccnc1Cl	38%	?	nt	-100*	nt
CC(C)Oc1ccc(Nc2cc3c(cn2)cc(-c2cnn(C)c2)n3C)cc1	nt	nt	nt	9	nt
COc1ccc(C(=O)c2sc(Nc3ccccc3)nc2N)cc1	51%	-4%	i	-61*!	?
Cc1ncc2c(c1CNS(=O)(=O)N(C)C)CCN(C(=O)c1c(F)cccc1F)C2	-5%	nt	-4%	nt	13%
FC(F)Sc1ccc(NC(=S)NC(c2ccccc2)c2ccccc2)cc1	?	?	nt	-98*	nt
CCCCCCCCN1C(=O)[C@@H](CC(=O)NCCCOC)C[C@@]2(C(=O)OC)C1=C[C@H](C(C)(C)C)O[C@@H]2C	nt	nt	nt	-11	nt
Cc1ccn2c(=S)[nH]nc2c1	-11%	nt	i	-67*	0%
O=S(=O)(NCC1CCCO1)c1ccc(-c2ccc(Cl)cc2)cc1 (stereo unspecified)	37%	?	-18%	-60*	-17%
O=C(CN1CCCCC1)Nc1cccc(Cl)c1Cl	3%	5%	i	1	0%
O=C(NCc1ccco1)c1c[nH]c2ccc(S(=O)(=O)Nc3ccc(F)cc3F)cc2c1=O	56%	nt	8%	25	-2%
CCCC(=O)OCCNc1cc(Sc2nccn2C)c2nonc2c1[N+](=O)[O-]	35µM*	?	-23%	53	-8%
CCOC(=O)c1c(C)[nH]c(C(C)=O)c1C	-1%	6%	nt	39	nt
COCCn1c(C)cc(O)c(C(c2ccccc2OC)N2CCN(c3ccccc3)CC2)c1=O (stereo unspecified)	-30%	nt	-9%	10	-9%
CC(C)(C)CC(C)(C)c1ccc(O)c(Cc2ccc(Cl)cc2Cl)c1	28µM*	-19%	?	-86*	?
O=C(CN1C(=O)COc2ccc(S(=O)(=O)N3CCCCCC3)cc21)Nc1cccc(Cl)c1	-1%	nt	-16%	-72*	-14%
COCCN(C(=O)Nc1ccc(OC)cc1)c1nc2ccccc2s1	-1%	?	-26%	-97*	-4%
COc1ccccc1Nc1nc2c(S(=O)(=O)c3ccc(C(C)C)cc3)nnn2c2ccsc12	-13%	nt	-11%	20	-9%
COc1ccc(-c2cc3nc4n(c(=O)c3s2)CCC4)cc1	0%	-7%	nt	-23	nt
N=c1sccn1CC(=O)Nc1ccccc1Sc1ccccc1	-28%	-13%	-11%	-62*	-16%
O=C(O)CCCn1c(O)c(C=C2N=c3ccccc3=N2)sc1=S	-29%	7%	nt	?	nt
CCCN(c1ccc(OCC)cc1)c1ncnc2nc[nH]c12	5%	5%	-6%	?	-23%
SMILES	FMDV inh	HCV inh	Vaccinia mCherry	HCMV inh	Vaccinia Venus
CC(=O)Nc1ccc(N/C(C)=C/C(=O)c2cccnc2)cc1	10%	0%	4%	-61*	-11%
COc1ccc(CNC(=O)c2ccc(N3CCC4(CC3)CC(c3ccc(Cl)cc3)=NO4)c([N+](=O)[O-])c2)cc1	?	0.89µM*	-1%	?	-21%
CC(C)(CN1CCOCC1)NS(=O)(=O)c1ccccc1	2%	24%	-27%	-29	-3%
Cc1nn2c(=O)cc(COC(=O)c3cccc(NC(=O)COc4ccc(C)c(C)c4)c3)nc2s1	15%	nt	-13%	-62*	-7%
COc1cc2sc3cc(NCc4ccc5c(c4)OCO5)ccc3c(=O)c2cc1OC	14%	?	?	22	?
O=C(CN1CCN(c2ccc(O)cc2)CC1)Nc1ccccc1C(=O)NCCc1ccccc1	-20%	13µM*	nt	-61*	nt
COC(=O)c1ccc(CSc2nc3ccccc3c(=O)n2-c2ccc(OC)c(OC)c2)o1	nt	10µM*	-25%	23	-21%
CCOc1ccc(Oc2ccccc2NC(=O)CSCC(=O)Nc2cc(C)on2)cc1	?	8.9µM*	-7%	?	-28%
Nc1nc(N)c2nc(CNc3ccc(C(=O)N[C@@H](CCC(=O)O)C(=O)O)cc3)cnc2n1	-16%	nt	-13%	nt	-1%
O=C(OCC(=O)N1CCCC1)c1cc([N+](=O)[O-])ccc1Cl	10µM*	-3%	-11%	-19	17%
COc1cc(C(=O)N(Cc2cc3ccc(C)cc3nc2N(C)C)C2CC2)cc(OC)c1OC	9%	nt	-8%	nt	3%
CC(=O)Nc1cccc(-c2csc(Nc3cc(C)ccn3)n2)c1	nt	?	?	-23	?
Cc1cccc(N2CCN(C(=O)c3c(C)nn(Cc4ccccc4Cl)c3C)CC2)c1C	35µM*	32µM*	nt	?	?
Cc1[nH]c2ccccc2c1C(=O)C(=O)N1CCCc2ccccc21	-8%	-7%	?	-36	-26%
C/C(=N\OCc1ccc(C#N)cc1)c1ccccc1	87%	3%	nt	-13	nt
COC(=O)[C@@H]1CCCN1C(=O)c1c(OC)cc(=O)n2c1CCN(Cc1ccc3c(c1)CCO3)CC2	-5%	nt	-8%	nt	2%
O=C(NCCCSc1ccccc1)c1cc(Br)ccc1O	-19%	?	nt	-79*	nt
N#Cc1ccc(CN2CC3(CCN(C(=O)c4cccc(F)c4)CC3)C2)cc1	-10%	nt	nt	nt	nt
O=C(NC1CCCCC1)C(c1ccncc1)N(Cc1ccccc1)C(=O)c1ccc(-c2ccccc2)[nH]1 (stereo unspecified)	16%	13µM*	nt	-32	nt
Cn1c(-c2ccncc2)nc2cc(C(=O)N3CCCC3c3nccs3)cc(NC(=O)C3CCC3)c21 (stereo unspecified)	-5%	nt	-9%	nt	3%

Assay outcomes as filed in PubChem BioAssay.
